Compounds with a hit are over-represented: about 6.3% of the library has one in this group of screens.
tim23-1 inh = inhibits growth of tim23-1 mutant yeast; S. cerevisiae tim23-1 growth, BacTiter-Glo luminescence, 24 h; inhibition, % at 20 µM; hit rate 1.3% among 330,000; AID 463212;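 active = growth inhibition of the mutant yeast at or above 50%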;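 note: temperature-sensitive mutant grown at 25 °C; plate controls were DMSO-treated mutant yeast for no effect and medium wells lacking yeast for full effect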
tim10-1 inh = tim10-1 yeast growth inhibition; hit rate 2.2% among 330,000; AID 463190; S. cerevisiae tim10-1 ts strain growth, BacTiter-Glo, 24 h; inhibition, % at 20 µM;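 active = inhibition of at least 40%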;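 note: mutant grown at 25 °C; 0% = DMSO wells with yeast and 100% = wells holding no yeast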
Mdm2 MdmX PPI = human Mdm2/MdmX binding inhibition; AID 485346; hit rate 3% among 330,000; inhibition, % at 8 µM; SaOS-2 split-luciferase Mdm2/MdmX complementation, luminescence;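 active = inhibition of at least 50% at 8 µM in the primary screen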
Target sequence (O15151 whole entry, looked up): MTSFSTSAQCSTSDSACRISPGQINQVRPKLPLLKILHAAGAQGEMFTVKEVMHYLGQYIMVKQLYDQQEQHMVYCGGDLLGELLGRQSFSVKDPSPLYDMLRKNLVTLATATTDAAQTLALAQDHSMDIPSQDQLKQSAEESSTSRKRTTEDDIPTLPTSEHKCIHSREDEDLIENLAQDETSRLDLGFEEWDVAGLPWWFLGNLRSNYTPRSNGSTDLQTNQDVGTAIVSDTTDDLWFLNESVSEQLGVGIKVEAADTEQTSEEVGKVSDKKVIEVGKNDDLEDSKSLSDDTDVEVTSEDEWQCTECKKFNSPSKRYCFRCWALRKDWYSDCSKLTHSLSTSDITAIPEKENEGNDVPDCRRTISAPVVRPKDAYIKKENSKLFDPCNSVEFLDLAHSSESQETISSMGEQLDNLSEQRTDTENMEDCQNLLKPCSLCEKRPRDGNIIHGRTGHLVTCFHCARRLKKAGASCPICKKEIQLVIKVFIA
Target sequence (Q00987 whole entry, looked up): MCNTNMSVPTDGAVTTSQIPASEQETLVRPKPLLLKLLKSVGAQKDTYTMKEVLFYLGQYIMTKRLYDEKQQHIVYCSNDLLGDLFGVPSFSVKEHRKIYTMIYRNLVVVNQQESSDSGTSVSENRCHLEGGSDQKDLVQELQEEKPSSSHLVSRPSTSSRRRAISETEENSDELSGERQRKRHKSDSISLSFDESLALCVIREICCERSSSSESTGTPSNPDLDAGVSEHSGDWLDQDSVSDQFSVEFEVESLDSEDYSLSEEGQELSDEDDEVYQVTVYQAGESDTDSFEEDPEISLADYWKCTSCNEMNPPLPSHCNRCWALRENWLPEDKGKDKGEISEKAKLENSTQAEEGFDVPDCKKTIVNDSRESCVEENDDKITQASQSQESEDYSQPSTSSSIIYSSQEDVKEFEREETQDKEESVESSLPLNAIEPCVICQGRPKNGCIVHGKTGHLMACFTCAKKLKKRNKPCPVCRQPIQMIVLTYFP
TIM10 inh = TIM10 yeast growth inhibition. S. cerevisiae TIM10 strain growth, BacTiter-Glo luminescence, 24 h. inhibition, % at 10 µM. hit rate 1.4% among 330,000. AID 463195;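 active = inhibition of 40% or more at the single tested concentration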;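 note: wild-type TIM10 isogenic control strain grown at permissive 25 °C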
MPTP block = blocks calcium-induced mitochondrial swelling | hit rate 1.4% among 360,000 | isolated mouse mitochondria, Ca2+ swelling absorbance, 30 min | AID 602449 | inhibition, % at 10 µM;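 active = inhibition of 50% or more, scaled per plate between neutral and stimulator controls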;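 note: 0% = DMSO wells given calcium and 100% = 1 mM EGTA wells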
Mdm2-MdmX conf = human Mdm2/MdmX binding inhibition, confirmed; hit rate 55% among 10,000; inhibition, % at 8 µM; luminescent assay; shares compounds with Mdm2 MdmX PPI; AID 489028; in the data active = inhibition above about 40%
Full FLuc ctr = counter-screen for Mdm2/MdmX inhibitors: full-length luciferase; shares compounds with Mdm2 MdmX PPI; SaOS-2 full-length luciferase counterscreen, luminescence; inhibition, % at 8 µM; hit rate 77% among 6,200;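 active = mean inhibition at 8 µM reaching about 37%, which flags the compound as non-specific, limit read from the data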;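 note: p53-null SaOS-2 cells with luciferase driven by a doxycycline-inducible promoter; compound on cells about two nights before reading with doxycycline added after day one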
* marks the source's active call; other numbers are inactive results; x = not tested or not shown.

SMILES	tim23-1 inh	tim10-1 inh	Mdm2 MdmX PPI	TIM10 inh	MPTP block	Mdm2-MdmX conf	Full FLuc ctr
COC(=O)c1ccc(N2CCCCC2)c(NS(=O)(=O)c2ccc(C)cc2)c1	29	16	65*	10	0	57*	62*
COc1ccc(-c2ncncc2-c2ccc(OC)c(OC)c2)c(O)c1	5	16	29	14	1	x	x
COc1cccc(C(=O)c2ccccc2NC(C)=O)c1	x	x	x	x	-1	x	x
Cc1nn(CC(=O)NCc2cccc3ccccc23)c(=O)c2ccccc12	-13	10	85*	-12	0	48*	64*
Cc1ccc(Nc2nnc(SCc3nc4ccccc4c(=O)[nH]3)s2)cc1	-6	5	66*	-8	4	40*	17
COc1cc(CNCCN2CCOCC2)ccc1OCc1ccc(Cl)cc1Cl	17	21	53*	20	7	20	x
C=Cc1ccc(CC2(C)C(=O)Nc3ccc(Cl)cc32)cc1 (centres undefined)	x	x	x	x	2	x	x
CCOc1ccc2nc(N(CCN(C)C)C(=O)/C=C/c3cccs3)sc2c1	23	25	65*	24	18	31	x
NN=C1c2ccccc2C(=O)C1C(=O)C(c1ccccc1)c1ccccc1 (centres undefined)	x	x	x	x	12	x	x
COCc1ccc(CN2CCC(C(=O)Nc3cccc(-c4cccc(Cl)c4)c3)CC2)o1	-4	17	78*	32	15	54*	58*
COc1ccc2[nH]cc(C(=O)CCl)c2c1	45	22	95*	39	1	100*	51*
CC(=O)Nc1ccc(NC(=O)CSc2nnnn2-c2ccc3c(c2)OCCO3)cc1	-28	-11	51*	-21	1	4	x
CCn1cc([N+](=O)[O-])c(C(=O)N2N=C(c3ccc(OC)cc3OC)CC2c2ccccc2O)n1 (centres undefined)	10	15	15	24	3	x	x
CCOc1cccc(/C=N/NC(=O)c2cc(-c3cccn3C)n[nH]2)c1O	17	-8	63*	-6	0	62*	52*
CN(CC(=O)Nc1ccc(Cl)c(Cl)c1)CC(=O)N1CCc2ccccc21	x	x	x	x	1	x	x
CCc1cc(=O)[nH]c(-n2[nH]c(-c3ccccc3)cc2=O)n1	-10	-8	-6	10	-1	x	x
Cc1cc(C(=O)N2CC=C(c3ccccc3)CC2)c2ccccc2n1	27	13	55*	3	3	74*	65*
CC1=C(C(=O)N(C(C)C)C(C)C)CC(CC(=O)NCCCCc2ccccc2)C(=O)N1CCCN1CCCC1=O (centres undefined)	x	x	x	x	0	x	x
Nc1nonc1-c1nc2ccccc2n1CC(=O)Nc1ccccc1	-26	9	78*	-10	1	69*	25
O=c1c(Cl)c(N2CCCCC2)cnn1-c1nc2ccccc2[nH]1	39	4	52*	9	2	56*	63*
O=C(NCC1CCCCC1)c1ccc2sc([C@H]3C[C@H](O)[C@@H](CO)O3)nc2c1	x	x	x	x	1	x	x
C[C@@H]1CN([C@@H](C)CO)C(=O)c2cc(C3=CCCCC3)cnc2O[C@H]1CN(C)C(=O)Nc1cccc(F)c1	x	x	x	x	0	x	x
Cc1nc2ccc(NS(=O)(=O)c3c(F)cccc3F)cc2s1	22	9	-16	4	4	x	x
COc1ccc(-c2c(-c3cc(OC)cc(OC)c3)n(C)c3ccc(-c4ccc(SC)cc4)cc23)cc1	14	9	8	5	-1	x	x
CCOC(=O)CN1C(=O)S/C(=C/c2ccc(N3CCCCC3)o2)C1=O	26	32	-6	10	1	x	x
SMILES	tim23-1 inh	tim10-1 inh	Mdm2 MdmX PPI	TIM10 inh	MPTP block	Mdm2-MdmX conf	Full FLuc ctr
COC(=O)C(C(=O)Nc1ccc(OC)cc1)C1CCCCCC1 (centres undefined)	29	12	56*	-20	-6	40*	66*
CCOc1ccc(C2Nc3ccc4ccccc4c3-c3c2c(=O)oc2ccccc32)cc1 (centres undefined)	20	-4	68*	8	11	7	x
CCOC(=O)C1(C)CCCN(C(=O)c2cc(C#N)cs2)C1 (centres undefined)	x	x	x	x	-1	x	x
Cn1ncc(N=Cc2c(O)ccc3ccccc23)c1C(=O)Nc1cccc(Cl)c1	1	-5	61*	9	4	0	x
CCOC(=O)C1(C)CCN1C(=O)c1ccc2c(c1)CCO2 (centres undefined)	x	x	x	x	2	x	x
Nc1nc2c(ncn2[C@@H]2O[C@H](CNCc3ccc(Oc4cc(-n5cccn5)ncn4)cc3)[C@@H](O)[C@H]2O)c(=O)[nH]1	x	x	x	x	-1	x	x
COc1cccc(-c2cnc(C(O)c3ccc(C(C)(C)C)cc3)[nH]2)c1 (centres undefined)	x	x	x	x	3	x	x
CC1(C(=O)Nc2cccc(NS(C)(=O)=O)c2)CCN1Cc1ccccc1OC(F)F (centres undefined)	x	x	x	x	2	x	x
O=c1[nH]cnc2c1sc1nc(C(F)F)cc(-c3ccccc3)c12	10	14	53*	7	3	8	x
Cc1nc2ccccc2n1-c1nc(-c2ccco2)cc(C(F)(F)F)n1	7	32	77*	25	0	100*	9
CN(C)C(=O)CCc1ccc2c3c([nH]c2c1)[C@]1(CCC2CCCC2)[C@@H](C(=O)N2CCOCC2)C[C@H](CC(=O)NCC24CC5CC(CC(C5)C2)C4)C(=O)N1CC3	37	33	70*	21	-5	63*	44*
COc1ccc(CN(C)C(=O)c2cc(-c3ccc(OC)c(OC)c3)nc3ccccc23)c(OC)c1	22	9	57*	13	-2	46*	101*
COc1ccc(N=Cc2c(O)n(-c3ccc(OC)cc3)c(=O)c3ccccc23)cc1	-16	0	50	0	0	x	x
COc1ccc(NC(=O)[C@H](Cc2c[nH]c3ccccc23)NC(=O)[C@@H]2Cc3ccccc3CN2)cc1	12	4	92*	-3	1	73*	39*
O=C(Nc1cccc2ccccc12)NC1CCCCC1	-2	8	15	-1	1	x	x
CC(C)(C)N1C(=O)c2ccccc2NC(=O)C1C(=O)NCCc1ccccc1F (centres undefined)	x	x	x	x	0	x	x
COc1cccc(OC)c1C(=O)Nc1ccc(N2CCN(C(=O)c3cccs3)CC2)cc1	9	8	16	9	0	x	x
Cc1cc(C)cc(Nc2nc(-c3ccc(S(=O)(=O)N4CCCC4)cc3)cs2)c1	10	7	59*	0	9	58*	42*
O=S(=O)(c1cc(C(F)(F)F)ccc1Cl)N1CCCCCC1	18	-3	-8	-12	0	x	x
CC1(C(=O)Nc2ccc(F)cc2F)CCN1C(=O)Cc1ccccc1 (centres undefined)	x	x	x	x	1	x	x
CCOC(=O)C1=C(c2ccccc2)NC(N)=NC1c1ccc(OCc2ccc(Cl)cc2)c(OC)c1 (centres undefined)	1	18	100*	9	10	60*	94*
CN1CCN(c2ncnc3scc(-c4ccccc4Cl)c23)CC1	0	7	70*	-11	0	79*	29

From PubChem
